Records with an inconclusive call do not appear. Active and inactive are the calls of the source. Calls come from the whole dose curve; as a rule, active = well fitted inhibition curve with a large enough effect; inconclusive = small, poorly fitted or top-dose-only effect; inactive = flat fitted curve, though single readings scatter.

The subject of the assay is CRL-7250. Put plainly: qHTS assay to identify novel small-molecules to repurpose for Merkel cell carcinoma treatment (AID 1296009). Note: nearly all actives have a fitted effect of over 60% in size. The note with it: MCC and control cell lines, CellTiter-Glo viability, 72 h; at 44.8 µM (top of the series) unless noted. Put shortly: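 CellTiter-Glo luminescence after 72 hr compound exposure at 37 degree celsius gave cell viability. Libraries NPC and MIPE were run as 8- and 11-point dose responses; RLUs normalized to DMSO (negative) and no-cell (cytotoxicity) controls.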
Turning to `S=P(N1CC1)(N1CC1)N1CC1`, the outcome was “inactive [at 92 µM]”.

On to `CCOc1cc(CC(=O)N[C@@H](CC(C)C)c2ccccc2N2CCCCC2)ccc1C(=O)O`, for which the outcome was inactive.

For the compound `CC[C@H]1OC(=O)[C@H](C)[C@@H](O[C@H]2C[C@@](C)(OC)[C@@H](O)[C@H](C)O2)[C@H](C)[C@@H](O[C@@H]2O[C@H](C)C[C@H](N(C)C)[C@@H]2O)[C@](C)(O)C[C@@H](C)CN(C)[C@H](C)[C@@H](O)[C@]1(C)O`, the compound was classed as inactive.

For the compound `CC(C(=O)O)c1ccc2c(c1)[nH]c1ccc(Cl)cc12` (centres undefined), the compound was called inactive. Turning to `C[C@@H]1C[C@H]2[C@@H]3C[C@H](F)C4=CC(=O)C=C[C@]4(C)[C@@]3(F)[C@@H](O)C[C@]2(C)[C@@]1(O)C(=O)CO`, the result was inactive. For `CCN1CCCC1CNC(=O)c1cc(S(=O)(=O)CC)c(N)cc1OC` (centres undefined), the outcome was inactive. The result for `O=c1cc[nH]c(=O)[nH]1` reads “inactive”; that for `O=C(CCCl)NCCc1ccccc1`, “inactive”. The result for `CCCCCCCCCCOc1cc2c(=O)c(C(=O)OCC)c[nH]c2cc1OCC` reads “inactive [at 4.96 µM]”. The result for `Nc1ccc(S(=O)(=O)Nc2ccccn2)cc1` reads “inactive”; that for `COc1ccc2cc1Oc1cc3c(cc1OC)CC[N+](C)(C)[C@H]3Cc1ccc(cc1)Oc1c(OC)c(OC)cc3c1[C@@H](C2)[N+](C)(C)CC3`, “inactive”; that for `O=C1OC(CN2CCOCC2)CN1/N=C/c1ccc([N+](=O)[O-])o1` (centres undefined), “inactive”. For `O=C(COCCOCCOCC(=O)Nc1c(I)cc(I)c(C(=O)O)c1I)Nc1c(I)cc(I)c(C(=O)O)c1I`, the outcome was inactive. For `O=C(O)Cn1c(=O)n(Cc2ccc(Br)cc2F)c(=O)c2ccc(Cl)cc21`, the call was inactive.

For the origin of these results see PubChem BioAssay (NCATS).
